Ten compounds from PubChem BioAssay (NCI) can be followed below.

Experiment [1] can be described thus: NCI Yeast Anticancer Drug Screen. Data for the rad50 strain (AID 155).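 Further: 0% = growth of vehicle-only cultures of the same strain.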 Particulars: S. cerevisiae rad50 strain growth inhibition, stronger effect = higher value. Put shortly:
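Genetically altered yeast (DNA repair pathway); compound treatment; growth inhibition vs vehicle ctrl.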

A short description of experiment [2]: NCI Yeast Anticancer Drug Screen. Data for the mec2-1 strain (AID 157). Particulars: S. cerevisiae mec2-1 strain, stronger effect = higher value. Put shortly:
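Vehicle-treated cultures served as reference for growth inhibition of compound-exposed mec2-1 yeast.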

The nature of experiment [3]: NCI Yeast Anticancer Drug Screen. Data for the sgs1 mgt1 strain (AID 161).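 Further: 0% = growth of cultures given vehicle only.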 Particulars: S. cerevisiae sgs1 mgt1 strain, stronger effect = higher value. The gist of the method:
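Test agents were incubated with a DNA-repair-mutant yeast strain. Growth was then read and compared against vehicle-treated controls.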

Experiment [4] can be described thus: NCI Yeast Anticancer Drug Screen. Data for the cln2 rad14 strain (AID 165).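 Further: 0% = growth equal to vehicle treated cultures.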 The note with it: S. cerevisiae cln2 rad14 strain, stronger effect = higher value. Put shortly: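 Each compound was tested on cln2 rad14 yeast. Inhibition of growth was calculated against vehicle-exposed controls.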
Experiment [5] can be described thus: NCI Yeast Anticancer Drug Screen. Data for the mlh1 rad18 strain (AID 175). The note with it: S. cerevisiae mlh1 rad18 strain growth inhibition, stronger effect = higher value. The gist of the method: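 Vehicle-treated cultures served as the reference for growth inhibition in a yeast strain carrying DNA damage repair alterations exposed to each compound.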
Experiment [6] is described as follows: NCI Yeast Anticancer Drug Screen. Data for the bub3 strain (AID 167). The note with it: S. cerevisiae bub3 mutant strain, stronger effect = higher value. Put shortly: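 Yeast carrying a defined mutation is treated with each compound, and growth is compared with that of vehicle-exposed cells to give inhibition.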
[7] abbreviates: at 5.0 µM (retest, dose inferred, filed as 0.5).
Setting [8] is: at 50.0 µM (retest, dose inferred, filed as 5.0).

The panel holds about 79,000 compounds, 15% with a hit somewhere; the sample as a whole holds those more often. A number with no mark means an inactive call. The source made the active and inactive calls. No stated cut-off is given here; in the data, active means growth inhibition above about 70%; inactive means the rest.

With `CCCCCCCCCCCC[N+]1(C)CCCC1c1cccnc1` (stereo not given), the growth inhibition in experiment [1] (setting [7]) is 19%; in experiment [1] (setting [8]) it was 97% (active); in experiment [1] (at 50.0 µM), 50.5%; in experiment [2] (setting [7]), 13%; in experiment [2] (setting [8]), 98% (active); in experiment [2] (at 50.0 µM), 97.5% (active). In addition, the growth inhibition in experiment [3] (setting [7]) was 4%; in experiment [3] (setting [8]), 98% (active); in experiment [3] (at 50.0 µM), 51.9%; in experiment [4] (setting [7]) it was 5%; in experiment [4] (setting [8]) it was 98% (active); in experiment [4] (at 50.0 µM) it was 94.3% (active). Further, the growth inhibition in experiment [5] (setting [7]) was 19%; in experiment [5] (setting [8]) it was 97% (active); in experiment [5] (at 50.0 µM), 96.9% (active).
For the compound `O=C1/C(=C/c2ccc3c(c2)OCO3)Sc2scc(-c3ccc(O)c(O)c3)[n+]21`, the growth inhibition is 25% in experiment [1] (setting [7]); 98% (active) in experiment [1] (setting [8]); 83.8% (active) in experiment [1] (at 50.0 µM); 33% in experiment [2] (setting [7]); 99% (active) in experiment [2] (setting [8]); 88.3% (active) in experiment [2] (at 50.0 µM). The growth inhibition is 26% in experiment [4] (setting [7]); 98% (active) in experiment [4] (setting [8]); 89.4% (active) in experiment [4] (at 50.0 µM); 97% (active) in experiment [6] (setting [7]); 98% (active) in experiment [6] (setting [8]); 88.5% (active) in experiment [6] (at 50.0 µM). Further, the growth inhibition in experiment [5] (setting [7]) was 27%; in experiment [5] (setting [8]) it was 99% (active); in experiment [5] (at 50.0 µM), 90.8% (active).
Turning to `CC(=O)Nc1c(Cl)ccc2c1Cc1cc([N+](=O)[O-])ccc1-2`, the growth inhibition in experiment [1] (setting [7]) is 19%; in experiment [1] (setting [8]), 92% (active); in experiment [1] (at 50.0 µM) it was 91% (active); in experiment [2] (setting [7]) it was 2%; in experiment [2] (setting [8]), 19%; in experiment [2] (at 50.0 µM) it was 45.8%. For the same compound, the growth inhibition in experiment [3] (setting [7]) is 6%; in experiment [3] (setting [8]), -39%; in experiment [3] (at 50.0 µM), 49.5%; in experiment [4] (setting [7]) it was -3%; in experiment [4] (setting [8]) it was 44%; in experiment [4] (at 50.0 µM) it was 47.9%. Moreover, the growth inhibition in experiment [5] (setting [7]) was -9%; in experiment [5] (setting [8]), 66%; in experiment [5] (at 50.0 µM), 90.8% (active).
Turning to `CCOc1ccnc2c(C)c3c([nH]c4ccccc43)c(C)c12`, the growth inhibition in experiment [1] (setting [7]) was 50%; in experiment [1] (setting [8]), 99% (active); in experiment [1] (at 50.0 µM) it was 99.2% (active); in experiment [2] (setting [7]), 23%; in experiment [2] (setting [8]) it was 99% (active); in experiment [2] (at 50.0 µM), 99.5% (active). The growth inhibition in experiment [3] (setting [7]) was 29%; in experiment [3] (setting [8]) it was 52%; in experiment [3] (at 50.0 µM), 99.2% (active); in experiment [4] (setting [7]), 14%; in experiment [4] (setting [8]), 97% (active); in experiment [4] (at 50.0 µM), 99% (active). Also, the growth inhibition in experiment [6] (setting [7]) was 11%; in experiment [6] (setting [8]), 99% (active); in experiment [6] (at 50.0 µM), 99.3% (active); in experiment [5] (setting [7]), 16%; in experiment [5] (setting [8]), 99% (active); in experiment [5] (at 50.0 µM) it was 99.3% (active).
Take `OCC(O)C(O)C(O)/C=N\Nc1ccccc1` (stereo not given): the growth inhibition in experiment [1] (setting [7]) is 9%; in experiment [1] (setting [8]), 19%; in experiment [1] (at 50.0 µM), 49.6%; in experiment [2] (setting [7]), -3%; in experiment [2] (setting [8]), -6%; in experiment [2] (at 50.0 µM) it was 44.4%. The growth inhibition is -3% in experiment [4] (setting [7]); -7% in experiment [4] (setting [8]); 43% in experiment [4] (at 50.0 µM); 1% in experiment [6] (setting [7]); 31% in experiment [6] (setting [8]); 51.5% in experiment [6] (at 50.0 µM). Besides, the growth inhibition in experiment [5] (setting [7]) is 16%; in experiment [5] (setting [8]) it was 42%; in experiment [5] (at 50.0 µM) it was 18.1%.
As for `COc1ccc(OP2(Oc3ccc(OC)cc3)=NP(Oc3ccc(OC)cc3)(Oc3ccc(OC)cc3)=NP(Oc3ccc(OC)cc3)(Oc3ccc(OC)cc3)=NP(Oc3ccc(OC)cc3)(Oc3ccc(OC)cc3)=N2)cc1`, the growth inhibition in experiment [1] (setting [7]) was 41%; in experiment [1] (setting [8]), 2%; in experiment [1] (at 50.0 µM), 61.3%; in experiment [2] (setting [7]), 7%; in experiment [2] (setting [8]), -9%; in experiment [2] (at 50.0 µM) it was 65.8%. Also, the growth inhibition in experiment [4] (setting [7]) was 0%; in experiment [4] (setting [8]) it was -13%; in experiment [4] (at 50.0 µM), 24.1%; in experiment [6] (setting [7]) it was 20%; in experiment [6] (setting [8]) it was 35%; in experiment [6] (at 50.0 µM), 54.5%. Moreover, the growth inhibition in experiment [5] (setting [7]) is 17%; in experiment [5] (setting [8]), -2%; in experiment [5] (at 50.0 µM) it was 78.8% (active).
`N#CC(C#N)=c1c2nsnc2c(=C(C#N)C#N)c2nsnc12`: the growth inhibition is 71% (active) in experiment [1] (setting [7]); 88% (active) in experiment [1] (setting [8]); -9.1% in experiment [1] (at 50.0 µM); 19% in experiment [2] (setting [7]); 82% (active) in experiment [2] (setting [8]); -1.6% in experiment [2] (at 50.0 µM). Moreover, the growth inhibition in experiment [3] (setting [7]) was 52%; in experiment [3] (setting [8]) it was 90% (active); in experiment [3] (at 50.0 µM), -9.75%; in experiment [4] (setting [7]) it was 55%; in experiment [4] (setting [8]), 83% (active); in experiment [4] (at 50.0 µM), -47.7%. The growth inhibition is 60% in experiment [6] (setting [7]); 91% (active) in experiment [6] (setting [8]); -14.2% in experiment [6] (at 50.0 µM); 36% in experiment [5] (setting [7]); 87% (active) in experiment [5] (setting [8]); 7.45% in experiment [5] (at 50.0 µM).
As for `C/C=C1\CC(C)(CC)C(C#N)(C#N)C(N)=C1C#N` (stereo not given), the growth inhibition in experiment [1] (setting [7]) was 0%; in experiment [1] (setting [8]) it was -9%; in experiment [1] (at 50.0 µM), -5.9%; in experiment [2] (setting [7]) it was -3%; in experiment [2] (setting [8]) it was 0%; in experiment [2] (at 50.0 µM) it was 10.5%. Besides, the growth inhibition in experiment [3] (setting [7]) is 2%; in experiment [3] (setting [8]), -4%; in experiment [3] (at 50.0 µM), -4.35%; in experiment [4] (setting [7]) it was -9%; in experiment [4] (setting [8]) it was -3%; in experiment [4] (at 50.0 µM), 3.35%. For the same compound, the growth inhibition in experiment [6] (setting [7]) is -3%; in experiment [6] (setting [8]) it was -2%; in experiment [6] (at 50.0 µM) it was 50.9%; in experiment [5] (setting [7]) it was 0%; in experiment [5] (setting [8]), -9%; in experiment [5] (at 50.0 µM), -28.7%.
For `O=[N+]([O-])c1c(I)ccc2ccccc12`, the growth inhibition in experiment [1] (setting [7]) is -24%; in experiment [1] (setting [8]) it was 90% (active); in experiment [1] (at 50.0 µM), 41.9%; in experiment [2] (setting [7]), 0%; in experiment [2] (setting [8]), 89% (active); in experiment [2] (at 50.0 µM), -0.95%. In addition, the growth inhibition in experiment [3] (setting [7]) was -6%; in experiment [3] (setting [8]) it was 95% (active); in experiment [3] (at 50.0 µM) it was 17.6%; in experiment [4] (setting [7]), -9%; in experiment [4] (setting [8]) it was 41%; in experiment [4] (at 50.0 µM) it was 11.5%. In addition, the growth inhibition in experiment [6] (setting [7]) is -2%; in experiment [6] (setting [8]), 66%; in experiment [6] (at 50.0 µM), 5.25%; in experiment [5] (setting [7]), 1%; in experiment [5] (setting [8]) it was 94% (active); in experiment [5] (at 50.0 µM), 36.5%.
On to `COc1cc[c]([Sn]([O][Sn]([Cl])([c]2ccc(OC)cc2)[c]2ccc(OC)cc2)[c]2ccc(OC)cc2)cc1`, for which the growth inhibition is 47% in experiment [1] (setting [7]); 95% (active) in experiment [1] (setting [8]); 27.7% in experiment [1] (at 50.0 µM); 31% in experiment [2] (setting [7]); 86% (active) in experiment [2] (setting [8]); 32.9% in experiment [2] (at 50.0 µM). Further, the growth inhibition in experiment [3] (setting [7]) is 58%; in experiment [3] (setting [8]), 98% (active); in experiment [3] (at 50.0 µM), 69.8%; in experiment [4] (setting [7]), 28%; in experiment [4] (setting [8]) it was 88% (active); in experiment [4] (at 50.0 µM), 53.5%. For the same compound, the growth inhibition in experiment [6] (setting [7]) is 50%; in experiment [6] (setting [8]), 96% (active); in experiment [6] (at 50.0 µM) it was 71.3% (active); in experiment [5] (setting [7]), 55%; in experiment [5] (setting [8]), 94% (active); in experiment [5] (at 50.0 µM), 73.7% (active).
